Reference: PubChem BioAssay AID686979 (National Center for Advancing Translational Sciences (NCATS), 2013)
In all, about 420,000 compounds went through this assay and about 50,000 (12%) were called active. Roughly 26% stayed inconclusive and do not appear here. The sample as a whole holds a higher share of actives than the screen did. A number with no mark means an inactive call. Calls follow the shape of the dose curve; as a rule, active = well fitted inhibition curve with a large enough effect; inconclusive = small, poorly fitted or top-dose-only effect; inactive = flat fitted curve, though single readings scatter.

Experiment: qHTS for Inhibitors of human tyrosyl-DNA phosphodiesterase 1 (TDP1): qHTS in cells in presence of CPT; also: nearly all actives have a fitted effect of over 55% in size
Details: chicken DT40 Tdp1-/-;hTDP1 cells + 20 nM CPT, ATP luminescence, 48 h; series mostly up to 46.2 µM; activity change, negative = growth inhibition: at the top concentration
In short: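 Chicken DT40 Tdp1-/- cells complemented with human TDP1, 400 cells/well, exposed to compounds plus 20 nM camptothecin for at least 48 h at 37 C; viability read as ATP content by CellTiter-Glo luminescence.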
% is scaled to controls: 0 for no effect and ±100 for the full control effect; potency is read from the fitted curve at half-maximal effect.

SMILES | activity change, negative = growth inhibition | Potency
CC1CCN(C(=O)Cn2c(=O)n(-c3ccc(Cl)cc3)c(=O)c3c4c(sc32)CCC4)CC1 | 0.402% (inactive) | 
NC(=O)c1ncn([C@@H]2O[C@H](CN=C3NS(=O)(=O)c4ccccc43)[C@@H](O)[C@H]2O)n1 | -10.6% (inactive) | 
CC1CCCCN1C(=O)Cn1c(=O)oc2cc(S(=O)(=O)N3CCCCC3)ccc21 (stereo unspecified) | -9.54% (inactive) | 
C#CCOCCOCCOCCNc1nc(N2CCN(C(=O)C([C@@H](C)CC)n3cc(C(N)COC(=O)C(F)(F)F)nn3)CC2)nc(N2CCN(C(=O)[C@H](CCCCN)n3cc(C(N)CC(C)C)nn3)CC2)n1 (stereo partly specified) | -11.4% (inactive) | 
CSc1nc(-c2ccccc2)nc(C(Cl)Cl)n1 |  | 1.16 µM (active)
O=C(Cn1cc(C(=O)C2CC2)c2ccccc21)Nc1ccccc1Cl | -8.18% (inactive) | 
O=C(CCN1C(=O)[C@@H]2Cc3ccccc3CN2C1=O)NCc1ccccc1 | -0.237% (inactive) | 
COc1ccccc1CNc1nc(Nc2ccccc2Cl)c2sccc2n1 |  | 9.2 µM (active)
CCN(CC)CCN(C(=O)c1ccc(S(=O)(=O)N2CCOCC2)cc1)c1nc2cc3c(cc2s1)OCCO3 | -18.7% (inactive) | 
Cc1cc(C)cc(NS(=O)(=O)c2cc3c(cc2C)NC(=O)CO3)c1 |  | 16.4 µM (active)
O=C1/C(=C/c2cccs2)SC(=S)N1C1CCS(=O)(=O)C1 (stereo unspecified) |  | 14.6 µM (active)
CC(=O)c1cccc(NC(=O)c2nc(-c3ccccc3)n(-c3cccc(C)c3)n2)c1 |  | 16.4 µM (active)
O=S(=O)(Nc1ccc(-n2cnnn2)cc1)c1ccc(Cl)cc1 | 1.72% (inactive) | 
Cn1c(=O)nc2n(-c3ccc(Br)cc3)c3cccc(Cl)c3cc-2c1=O | 5.86% (inactive) | 
COc1cccc(CNC(=O)c2nnn(CC(=O)Nc3cc(C)ccc3C)c2N)c1 | -3.62% (inactive) | 
CCn1c(SCC(=O)Nc2ccc3c(c2)OCCO3)nnc1C(C)C | 0.283% (inactive) | 
C/C(=N\NS(=O)(=O)c1cccc([N+](=O)[O-])c1)c1cc2ccccc2o1 | 1.15% (inactive) | 
CCOc1cccc2cc(C(=O)OCC(=O)Nc3c(C)cccc3CC)c(=O)oc12 | -27.3% (inactive) | 
COc1cc(OC)c(C(=O)NNC(=O)c2ccc(NS(=O)(=O)c3cccs3)cc2)cc1OC | -4% (inactive) | 
COc1ccc(C(=O)NNc2cc(C)nc(NNC(=O)c3ccc(OC)cc3)n2)cc1 | 1.43% (inactive) | 
Cc1cc(NC(=O)CCS(=O)(=O)c2ccc(F)cc2)no1 | -0.0242% (inactive) | 
Cc1nc2cccnc2nc1C | 10.8% (inactive) | 
O=C(CN1C(=O)NC2(CCOc3ccccc32)C1=O)NCc1ccc(F)cc1 (stereo unspecified) | -2.81% (inactive) | 
O=C(OC1CC2CC1[C@H]1CCCCN1C2=O)N1CCOCC1 (stereo partly specified) | 10.6% (inactive) | 
CC(C)c1cc(C(=O)N2CCOc3ccc(CN4CCC(Oc5cccnc5)CC4)cc3C2)n[nH]1 | -19.6% [at 9.04 µM] | 
S=C(Nc1cccc(Cl)c1)Nc1ccc2c(c1)OCCO2 | -30.1% (inactive) | 

SMILES | activity change, negative = growth inhibition | Potency
O=C(NC1CCC(O)CC1)c1ccccc1OCc1ccc(F)cc1 (stereo unspecified) | -15% (inactive) | 
CCC(=O)Nc1nc2ccccc2n1Cc1ccccc1C |  | 14.6 µM (active)
CC(NC(=O)COc1cccnc1[N+](=O)[O-])c1ccc(Cl)cc1Cl (stereo unspecified) | -21.6% (inactive) | 
O=C1CCC(=O)N1CCC(=O)N(C(=O)NC1CCCCC1)C1CCCCC1 | 3.74% (inactive) | 
CCCCOc1ccc(N(CC(=O)NC(C)C)C(=O)CCC(=O)Nc2ccccn2)cc1 | 10.3% (inactive) | 
O=C(COc1cccc(Cl)c1)NCc1ccccc1 | 5.77% (inactive) | 
Cc1ccc(-c2ccc(/C=N/NC(=O)CN3CCOCC3)o2)cc1[N+](=O)[O-] |  | 23.1 µM (active)
CC1Cc2ccccc2N1CC(=O)Nc1ccc2c(c1)OC(F)(F)O2 (stereo unspecified) | -15.8% (inactive) | 
CCOC(=O)C1CCCN(C(=O)CN(c2ccc(OC)cc2)S(=O)(=O)c2c(C)noc2C)C1 (stereo unspecified) | -48.7% (inactive) | 
O=c1oc2ccccc2cc1-c1cn(-c2ccccc2)c(=S)[nH]1 |  | 2.59 µM (active)
Cc1cccc(C(=O)Nc2ccccc2-c2nnn(CC(=O)Nc3ccc4c(c3)OCCO4)n2)c1 | -23.9% (inactive) | 
CC(C)OCCCNc1ncnc2c1[nH]c1ccc(F)cc12 |  | 2.91 µM (active)
COc1ccc(Cn2ccn(CC(=O)Nc3cc(C)ccc3C)c(=O)c2=O)cc1 | 15.1% (inactive) | 
COc1ccc(CC(NC(C)=O)C(=O)N2CCN(C(=O)Nc3cccc(Cl)c3)CC2)cc1OC (stereo unspecified) | -3% (inactive) | 
O=C(COc1ccc(NC(=O)c2ccccc2[N+](=O)[O-])cc1)c1ccc(F)cc1 | -2.89% (inactive) | 
COC(=O)C1=CO[C@@H](O[C@@H]2O[C@H](CO)[C@@H](O)[C@H](O)[C@H]2O)C2C1C[C@H](O)[C@@H]2C (stereo partly specified) | 6.92% (inactive) | 
CC(C)Sc1nc(N)nc2c1ncn2C1OC(CO)C(O)C1O (stereo unspecified) | -26.9% (inactive) | 
Cc1ccc(C)c(C(=O)N2CCC(n3nccc3NC(=O)C3CC3)CC2)c1 | 13.2% (inactive) | 
COC(=O)CCNc1ccc2c(c1)OCCO2 | -21% (inactive) | 
CC1CCN(C(=O)c2ccc3c(c2)NC(=O)CN3)CC1 | -90.8% (inactive) | 
CC(=O)N1CCN(C(=O)c2cc(-c3ccc(Cl)s3)nc3ccccc23)CC1 | -7.3% (inactive) | 
O=C(NCCc1ccccc1)c1c[nH]c2ccc(F)cc2c1=O | 9.16% (inactive) | 
COn1c(=O)c(=O)n(OC)c2ccccc21 | 0.332% (inactive) | 
COc1ccc(NC(=O)c2ccc3nc(CCc4ccccc4)oc3c2)c(OC)c1 | -26.7% (inactive) | 
COCc1c(C(=O)NC2CCCCC2)cnn1-c1nccc(-c2ccccc2OC)n1 | 5.12% [at 9.04 µM] | 
